# MEP2-GFP yeast = yeast TOR pathway MEP2-GFP modulation; S. cerevisiae MEP2-GFP strain, flow cytometry GFP, 3 h; 100% = DMSO control level; hit rate 0.51% among 330,000; GFP response vs DMSO, % at 10 µM;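 active means GFP response versus DMSO above a set limit, roughly screen mean plus 3 SD, cut at about 180% in these data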;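 further: median GFP fluorescence of the barcode-gated MEP2-GFP cells per well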
# LAP4 TOR yeast = alters LAP4-GFP fluorescence in TOR pathway yeast screen; S. cerevisiae LAP4-GFP multiplex, flow cytometry GFP, 3 h; median GFP as percent of DMSO wells; hit rate 0.34% among 320,000; AID 2023; GFP response vs DMSO, % at 10 µM;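 active means GFP response vs DMSO above a set limit, about the screen mean plus 3 SD, cut at about 150% in these data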
# AGP1 TOR yeast = yeast TOR pathway AGP1-GFP modulation; S. cerevisiae AGP1-GFP multiplex flow cytometry, 3 h; GFP as percent of DMSO wells; GFP response vs DMSO, % at 10 µM; hit rate 0.02% among 320,000; AID 2066;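 active means GFP response relative to DMSO above a set limit, near screen average plus 3 SD, cut at about 150% in these data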;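 further: median GFP channel fluorescence of the gated AGP1 strain per well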
# CIT2 TOR yeast = alters CIT2-GFP fluorescence in TOR pathway yeast screen. S. cerevisiae CIT2-GFP strain, flow cytometry, 3 h; 100 means same as DMSO wells. GFP response vs DMSO, % at 10 µM. hit rate 0.065% among 320,000;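 active means GFP response relative to DMSO above a set limit, near the screen mean plus 3 SD, cut at about 150% in these data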;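 further: ratio of well median GFP fluorescence to mean of DMSO wells on the plate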
# RPL19A-GFP yeast = modulators of TOR pathway RPL19A-GFP in S. cerevisiae; percent response vs DMSO, % at 10 µM; S. cerevisiae RPL19A-GFP strain, flow cytometry, 3 h; hits give low values; AID 2025; hit rate 0.3% among 330,000;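 active means percent response vs DMSO below 50%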;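 further: median channel GFP fluorescence of the barcoded RPL19A-GFP strain; lower means less RPL19A-GFP as with rapamycin TOR inhibition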
# LAP4-GFP pick2 = yeast LAP4-GFP modulation, second cherry pick; shares compounds with LAP4 TOR yeast; S. cerevisiae LAP4-GFP strain, flow cytometry GFP, 3 h; GFP response vs DMSO, % at 10 µM; hit rate 20% among 590; AID 2621;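 active means GFP signal as percent of the solvent control above about 150%, meaning raised reporter expression, limit read from the data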
# MEP2-GFP pick2 = reconfirmed MEP2-GFP TOR pathway modulator in yeast. shares compounds with LAP4 TOR yeast. S. cerevisiae MEP2-GFP strain, flow cytometry GFP, 3 h. GFP response vs DMSO, % at 10 µM. hit rate 10% among 590. AID 2622;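 active means GFP signal above 150% of the solvent control wells, that is a rise of more than half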;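 further: median channel GFP fluorescence of all gated yeast cells per well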
# RPL19A-GFP pick2 = yeast RPL19A-GFP TOR reporter modulation, second cherry pick | GFP response vs DMSO, % at 10 µM | S. cerevisiae RPL19A-GFP strain, flow cytometry GFP, 3 h; hits give low values; 100% means same as DMSO wells | AID 2623 | shares compounds with LAP4 TOR yeast | hit rate 3% among 590;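 active means under 65% GFP response relative to DMSO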;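 further: median GFP channel fluorescence per well over the all cells gate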
# CIT2 GFP CP2 = yeast CIT2-GFP TOR reporter modulation, second cherry pick. shares compounds with LAP4 TOR yeast. hit rate 8% among 590. S. cerevisiae CIT2-GFP strain, flow cytometry GFP, 3 h; DMSO control wells read 100%. GFP response vs DMSO, % at 10 µM;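 active means GFP response vs DMSO above about 150%, limit read from the data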;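 further: median green fluorescence per well over all gated yeast cells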
# AGP1 GFP CP2 = reconfirmed modulator of AGP1-GFP TOR reporter in yeast; shares compounds with LAP4 TOR yeast; S. cerevisiae AGP1-GFP strain, flow cytometry GFP, 3 h; percent response vs DMSO, % at 10 µM; 590 tested, under 10 active; AID 2643;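 active means over 150 percent of DMSO response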;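 further: median GFP channel fluorescence over all cells without mother daughter split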
# s288c autofluor = compound is autofluorescent in yeast s288c cells; shares compounds with LAP4 TOR yeast; S. cerevisiae s288c, 520 nm autofluorescence, flow cytometry, 3 h; hits give high values; zero means same as solvent-only cells; fluorescence change (kMESF span) at 33 µM; 610 tested, under 10 active; AID 2757;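 active means fluorescence span over the dose series, or activity score, above about 33, limit read from the data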
# Yeast autofl DR = TOR screen hit shows autofluorescence in yeast s288c. shares compounds with LAP4 TOR yeast. S. cerevisiae s288c parental, compound autofluorescence, flow cytometry, 3 h. fluorescence change (span) at 33 µM. 110 tested, under 10 active;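 active means fluorescence change span, or the activity score built from it, above 25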
# TORC1 bypass = stops wildtype yeast growth while TORC1 bypass cells still grow | 120 tested, under 10 active | shares compounds with LAP4 TOR yeast | growth rating (0-3) at 30 µM | S. cerevisiae BY4741 spot growth rating, 48-72 h; hits give low values;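 active means growth rating at most 1 for wild type yeast while the TORC1 bypass strain still grows fully, rated 3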
# Numbers stand for hits; 0 = inactive; - = not tested or not shown. Only some compounds are listed: those with a hit (about 0.92% of all), similar ones and a draw of the others.
SMILES,MEP2-GFP yeast,LAP4 TOR yeast,AGP1 TOR yeast,CIT2 TOR yeast,RPL19A-GFP yeast,s288c autofluor,others
COc1ccc(NC(=O)CSCCc2ccccn2)cc1OC,0,0,0,0,0,-,
O=C(O)c1ccc(COc2ccccc2C=C2C(=O)c3ccccc3C2=O)cc1,0,0,0,0,0,0,LAP4-GFP pick2=0;MEP2-GFP pick2=0;RPL19A-GFP pick2=0;CIT2 GFP CP2=0;AGP1 GFP CP2=0
O=C(NC1CCN(S(=O)(=O)c2ccc(F)cc2)CC1)c1cccc(F)c1,0,0,0,0,0,-,
CC(=O)Oc1oc(-c2ccccc2)nc1C=Nc1ccc(N(C)C)cc1,0,0,0,0,0,0,
CCOC(=O)c1ccc(Nc2ncnc3c2cnn3C)cc1,0,0,0,0,0,-,
CN(C)c1ccc(N=Cc2nc(-c3ccccc3)oc2OC(=O)c2ccccc2)cc1,0,0,0,0,0,0,
Cc1cc(C)c(S(=O)(=O)Nc2ccc(N(C)C)cc2)c(C)c1-n1cnnn1,0,0,0,0,0,-,
CC(C)c1ccc(NC(=O)CSc2n[nH]c(=O)n2-c2cccnc2)cc1,0,0,0,0,0,-,
COc1ccc(/C=C/C(=O)NC(=S)NNC(=O)c2cnccn2)cc1,0,225,0,0,0,0,Yeast autofl DR=0;TORC1 bypass=0
COc1ccccc1CNC(=O)CCC1N=C2c3ccccc3N=C(SCC(=O)NCC3CCCO3)N2C1=O (stereo not given),0,0,0,0,0,-,
CCC1(C)Cc2c(sc3nc(SC)[nH]c(=S)c23)CO1 (stereo not given),0,0,0,0,0,-,
O=C(CSc1nc2ccccc2[nH]1)Nc1ccc(N2CCOCC2)cc1,0,0,0,0,0,-,
Cc1ccnc2c1ccc1c(C)ccnc12,0,166,0,0,0,-,LAP4-GFP pick2=0;MEP2-GFP pick2=0;RPL19A-GFP pick2=0;CIT2 GFP CP2=0;AGP1 GFP CP2=0
Cc1cc(NC(=O)c2cccnc2)ccc1NC(=O)c1cc2ccccc2o1,0,0,0,0,0,-,
CCCCN(Cc1ccco1)S(=O)(=O)c1csc(C(N)=O)c1,0,0,0,0,0,-,
CC(C)(C)c1nnc(SCC(=O)Nc2ccc(N3CCCCC3)cc2)n1N,0,0,0,0,0,-,
CC(C)C(=O)NC(c1cccs1)c1cc([N+](=O)[O-])c2cccnc2c1O (stereo not given),0,153,0,0,0,0,
Oc1ccc(-c2c(-c3ccsc3)sc3ccccc23)cc1,0,153,0,0,0,-,LAP4-GFP pick2=0;MEP2-GFP pick2=0;RPL19A-GFP pick2=0;CIT2 GFP CP2=0;AGP1 GFP CP2=0
O=C(/C=C/c1ccccc1)NC(=S)NNC(=O)Cc1cccs1,0,0,0,0,0,0,LAP4-GFP pick2=0;MEP2-GFP pick2=0;RPL19A-GFP pick2=0;CIT2 GFP CP2=0;AGP1 GFP CP2=0
O=[N+]([O-])c1ccc(N=Nc2c(Cl)cc(O)cc2Cl)cc1,0,278,0,0,0,0,
COc1ccccc1N1CCN(C(=O)c2cc3c(=O)n4cccc(C)c4nc3s2)CC1,0,0,0,0,0,-,
